Bioassay records from PubChem.
This is a sample that favours compounds with a hit; in the whole collection about 3.6% have one here.
AmpC no deterg – blocks E. coli AmpC beta-lactamase in detergent-free assay. AmpC nitrocefin hydrolysis, absorbance 480 nm, 0.0001% Triton. Potency, µM (titrated, usually from 57.1 µM), without a hit: at the highest dose activity change, negative = inhibition, hits mostly inhibitors. actives 0.52% (n = 330,000). AID 485341;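 note: plate controls were no compound for no effect and no enzyme for full effect; nearly all actives have a fitted effect of over 20% in size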
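AmpC (5.3 nM in the dispensed reagent) in 20 mM phosphate pH 7.0 with 0.01% (detergent screen) or 0.0001% Triton X-100 was preincubated with compounds for 15 min at room temperature. Nitrocefin was then added from an 800 uM solution, and hydrolysis was followed at 480 nm.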
Sm TGR inh – inhibitors of Schistosoma mansoni thioredoxin glutathione reductase | Q962Y6 | purified TGR, DTNB reduction, TNB absorbance 405 nm | Potency, µM (highest dose often 114 µM), for inactives: at the top dose activity change, negative = inhibition, most hits filed as inhibitors | actives 3% (n = 360,000) | AID 485364; note: nearly all actives have a fitted effect of over 60% in size
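TGR 20 nM + NADPH 100 uM (dispensed conc.), cpd preinc 15 min RT; start with NADPH (500 uM addition) then DTNB (15 mM addition). Kinetic TNB absorbance, 405 nm filter. Four-parameter Hill fit across titration.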
AmpC detergent – AmpC beta-lactamase inhibition with detergent present. P00811. AmpC hydrolysis of nitrocefin, absorbance 480 nm, 0.01% Triton. Potency, µM (titrated, usually from 114 µM), inactives show at the highest dose activity change, negative = inhibition, usual class: inhibitors. actives 0.041% (n = 370,000). AID 485294;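 note: 0% = no-compound wells and -100% = no-enzyme wells; nearly all actives have a fitted effect of over 25% in size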
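20 mM phosphate pH 7.0 + 0.01% (detergent screen) or 0.0001% Triton X-100; 5.3 nM AmpC reagent; cpd preinc 15 min RT; nitrocefin (800 uM stock) to start; A480 q20 s × 4 min; Activity was normalised to no-enzyme and no-compound control wells.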
FBPA Giardia inh – Giardia lamblia aldolase inhibition | purified Giardia FBPA | Potency, µM (series often up to 59.6 µM), without a hit: at the highest dose activity, negative = inhibition, hits mostly inhibitors | actives 0.71% (n = 290,000) | AID 2451; note: nearly all actives have a fitted effect of over 55% in size
Target sequence (A8B2U2 whole entry, looked up): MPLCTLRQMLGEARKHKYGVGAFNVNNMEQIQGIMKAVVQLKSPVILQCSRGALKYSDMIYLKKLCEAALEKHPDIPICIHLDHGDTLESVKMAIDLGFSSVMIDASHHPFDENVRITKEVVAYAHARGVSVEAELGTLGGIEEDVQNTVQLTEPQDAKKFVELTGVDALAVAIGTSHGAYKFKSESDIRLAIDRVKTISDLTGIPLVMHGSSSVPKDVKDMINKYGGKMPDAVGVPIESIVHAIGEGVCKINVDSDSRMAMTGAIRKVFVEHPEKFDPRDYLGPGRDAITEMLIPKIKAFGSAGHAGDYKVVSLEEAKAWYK
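Giardia FBPA (40 nM reagent) was preincubated 10 min at RT with compound (up to 57.5 uM final), then substrate plus GAPDH/TPI/NAD/arsenate coupling system with diaphorase/resazurin was added; resorufin fluorescence (525/598 nm) was read after 20 min.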
* = called active by the depositor; ? = inconclusive; nt = no result shown; ! = repeats disagree; [ ] = another dose, or the depositor's remark. Calls come from the whole dose curve; as a rule, active = well fitted curve in the direction sought with a large enough effect; inconclusive = small, poorly fitted or top-dose-only effect, or another doubt; inactive = no such curve, though single readings can be large; an effect the other way counts as inactive or inconclusive. Unless noted, % is set by controls: 0 for no effect and ±100 for the full control effect; potency is the fitted concentration of half-maximal effect.

SMILES	AmpC no deterg	Sm TGR inh	AmpC detergent	FBPA Giardia inh
COc1ccc(C(c2nnnn2CCc2ccccc2)N2CCN(C3CCCC3)CC2)cc1 (configuration not stated)	5%	-7%	?	2%
O=C1CC(N2CCC(Cc3ccccc3)CC2)C(=O)N1CCc1ccccc1 (configuration not stated)	194%	11µM*	-1%	-3%
O=C(CSc1ccc(-c2ccco2)nn1)NCCc1ccccc1	-13%	11µM*	5%	-4%
O=C(CSCc1ccccc1Cl)NN=C1CCCCCC1	0.22µM*	4%	4%	-3%
CCN(CC)S(=O)(=O)c1ccc2c(c1)N(CC(=O)N1CCN(c3cccc(C)c3C)CC1)C(=O)CO2	nt	4%	3%	nt
Cc1ccc(SCc2[nH]nc3c2C2(CCSCC2)C(C#N)=C(N)O3)cc1	28µM*	-9%	-4%	-1%
O=C1CCCC(=NNC(=O)c2cc3ccccc3cc2O)C1	32µM*	nt	nt	nt
C=C1CCC(=O)C(C)CCC2C1CC2(C)C (configuration not stated)	nt	nt	nt	4%
Cc1ccc2cccnc2c1NC(=S)NC(=O)c1ccccc1	-27%	35µM*	0%	?
CCN(c1cccc(C)c1)S(=O)(=O)c1nnc(NC(=O)c2cccs2)s1	nt	10%	1%	nt
Fc1cc2ncn(Cc3ccccc3)c2cc1F	-16%	56µM*	?	-5%
COc1ccc(-c2cc(C(F)(F)F)n3nc(C(=O)Nc4sc5c(c4C#N)CCC(C)C5)cc3n2)cc1OC (configuration not stated)	nt	2%	-1%	nt
O=C(Nc1ccc2c(c1)OCCO2)NC1(C(F)(F)F)Oc2ccccc2O1	-42%	40µM*	?	-10%
COc1cc2c(cc1OC)C1O[C@](CCCCN3C(=O)c4ccccc4C3=O)(C2)OC2=C1C(=O)CCC2	88%[11.4 µM]	?	?	-21%[12.9 µM]
COc1ccc2[nH]c(=O)c(CNc3ccc(C)cc3C)cc2c1	-22%	13µM*	0%	?
Cc1ccc(-n2c(SCC(=O)N(C)C3CCS(=O)(=O)C3)nc3ccccc3c2=O)c(C)c1 (configuration not stated)	78%	nt	nt	nt
CC(=O)c1ccc(-c2ccc(C(=O)Nc3nc(-c4ccccn4)cs3)o2)cc1	-47%	nt	nt	nt
COc1ccc(CCNC(=O)CN(c2cc(C(F)(F)F)ccc2Cl)S(C)(=O)=O)cc1	nt	6%	0%	nt
C[C@H]1Cc2c(COc3ccccc3)nc3c(c2CO1)CN(S(=O)(=O)c1ccc2c(c1)OCCN2C)CC3	nt	nt	nt	4%[12.9 µM]
CCOc1ccc(NC(c2ccccc2)P(=O)(OC)OC)cc1 (configuration not stated)	0%	16µM*	11%	12%
O=C(/C=C/c1ccco1)NCC(=O)N/N=C/c1ccc(Cl)cc1	-24%	14µM*	4%	4%
CCOC(=O)C1=C(CN2CC(C)CC(C)C2)NC(=O)NC1c1ccc2c(c1)OCO2 (configuration not stated)	-1%	-5%	0%	-1%
O=C(c1c[nH]c(=O)n(-c2ccccc2)c1=O)N1CCc2ccccc21	-19%	70%	0%	3%
COc1ccc(NC(=O)N2CC[C@@]3(CCCN(C(=O)c4ccncc4)C3)C2)cc1	nt	nt	nt	2%
CCCCn1c(N)c(N(CC(C)C)C(=O)c2cc(-c3ccco3)nc3ccccc23)c(=O)[nH]c1=O	-29%	22µM*	-21%	nt
SMILES	AmpC no deterg	Sm TGR inh	AmpC detergent	FBPA Giardia inh
COc1ccc(CC(=O)Nc2cc(C)on2)cc1	-14%	5%	-10%	8%
CC(C)C[C@H](N)c1nnc(S(=O)(=O)Cc2cccc(F)c2)o1	4.5µM*	?	3.5µM*	0%
CCOc1ccccc1NC(=O)C(=O)c1cc(C)n(-c2ccc(F)cc2)c1C	nt	-2%	11%	nt
O=C(O)CCc1ccc(-c2ccc(Br)cc2)n1CC(=O)O	-29%	?	-14%	25%
CN(C)c1ccc(C(=O)/C=C/c2cccnc2)cc1	-23%	-30%	-13%	-1%
CC1CCN(c2ncnc3c2nnn3C)CC1	nt	13%	2%	nt
COc1ccccc1NS(=O)(=O)c1ccc2nc(CCl)[nH]c2c1	-31%	35µM*	-6%	?
Cc1ccc(-c2cc(C(=O)N3CCCC(C(F)(F)F)C3)c3ccccc3n2)o1 (configuration not stated)	25%	28µM*	-18%	nt
CCc1cc2ccc(C)cc2nc1SCC(=O)N1CCN(C(=O)c2ccco2)CC1	96%	40µM*	-11%	6%
CC(=O)c1c(C)[nH]c(C(=O)CN2CCN(S(=O)(=O)c3ccccc3)CC2)c1C	-10%	45µM*	-5%	nt
S=c1nc(-c2csc3c2CCCC3)[nH][nH]1	-50%	35µM*	1%	5%
CCc1ccc(-c2nc(CS(=O)CC(=O)NCCc3ccc(Cl)cc3)c(C)o2)cc1 (configuration not stated)	nt	32µM*	5%	nt
CCCn1c(=O)c2ccccc2n2c(SCC(N)=O)nnc12	-8%	8%	?	13%
COCC(=O)N1CCC2(CC1)CCN(C(=O)Nc1cccc(C#N)c1)CC2	nt	nt	nt	-10%
CCSc1ncc(Cl)c(C(=O)Nc2ccccc2)n1	-11%	-10%	-3%	5%
N#Cc1ccccc1NC(=O)CSc1nc(-c2ccccc2)cc(C(F)(F)F)c1C#N	nt	5%	16%	nt
COc1ccc(NC(=O)CSc2nc(-c3ccco3)cc(C(F)(F)F)n2)cc1OC	nt	-1%	-3%	nt
O=C(NCCc1ccccc1)c1ccc2c(c1)N(Cc1ccccc1)C(=O)CS2=O (configuration not stated)	5µM*	7%	?	1%
CC(=O)c1cccc(NS(=O)(=O)c2cc3c(cc2C)n(C)c(=O)c(=O)n3C)c1	nt	-3%	18%	nt
Cc1ccccc1NC(=O)CSc1n[nH]c(-c2ccco2)n1	-10%	5%	5%	-12%
CSc1nc(-c2ccco2)nn1S(=O)(=O)c1ccccc1	-7%	-7%	-7%	11%
COc1ccc(CC(=O)N(Cc2ccccc2)c2cccc(C)c2)cc1OC	93%	5%	-1%	nt
CC(OC(=O)Cc1ccccc1F)C(=O)Nc1ccc(Cl)cn1 (configuration not stated)	-12%	8%	9%	nt
COc1ccc(-c2ccc(CCC(=O)O)n2CC2CCCO2)cc1 (configuration not stated)	-3%	35µM*	-5%	6%
O=C(CNC(=O)c1cccc(F)c1)N/N=C/c1cc(Br)ccc1OC(=O)/C=C/c1ccco1	16µM*	?	-6%	-20%
O=C(NCCCN1CCOCC1)C1CCC(=O)N1CCc1ccccc1 (configuration not stated)	-14%	89µM*	?	3%
